Here are results for one sequence from paper PMC7862700, “An all-to-all approach to the identification of sequence-specific readers for epigenetic DNA modifications on cytosine”.

Test in all cases: DAPPL (digital affinity profiling via proximity ligation, sequencing); 10 mM Tris-HCl pH 7.5, 50 mM NaCl, 1 mM DTT, 4% glycerol, room temperature, 30 min; GST-TFs on glutathione beads, 16-mer random dsDNA library, 0.1% formaldehyde crosslink after washing; high values mean tight binding
One test concerns the target T1, FLI1 (Homo sapiens, UniProt Q01543 1-452).
T1 sequence: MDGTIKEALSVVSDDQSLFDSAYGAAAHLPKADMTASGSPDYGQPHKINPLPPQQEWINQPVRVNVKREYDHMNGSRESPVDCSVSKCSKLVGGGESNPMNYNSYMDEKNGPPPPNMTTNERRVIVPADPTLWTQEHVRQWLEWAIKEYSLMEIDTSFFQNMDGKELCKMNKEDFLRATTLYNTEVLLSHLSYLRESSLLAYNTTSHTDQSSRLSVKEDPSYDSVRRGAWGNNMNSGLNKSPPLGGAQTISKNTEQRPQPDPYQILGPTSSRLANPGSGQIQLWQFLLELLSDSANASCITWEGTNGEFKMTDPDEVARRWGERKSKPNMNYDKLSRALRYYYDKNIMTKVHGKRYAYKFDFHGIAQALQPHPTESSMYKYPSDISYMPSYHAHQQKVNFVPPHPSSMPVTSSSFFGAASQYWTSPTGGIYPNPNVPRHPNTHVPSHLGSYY
The conditions noted are these: protein: recombinant; tags: N-terminal GST; dsDNA, one strand shown. In short, it runs like this: (§1)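 Pools of DNA-barcoded human transcription factors, expressed in yeast as GST fusions on glutathione beads and combined with a tag-only sample, were incubated with 200 nmole of a 16-mer random double-stranded DNA library. Incubation took 30 min at room temperature in Tris/NaCl/DTT/glycerol buffer and was followed by washing, 0.1% formaldehyde crosslinking, proximity ligation (BsaI/T4 ligase, 1 h, 37 °C), PCR amplification and sequencing on an Illumina NextSeq500. Binding signal is the ratio of a hexamer's read frequency for a factor to its frequency for the tag-only sample.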

The target of a further test is T2, ELK1 (Homo sapiens, UniProt P19419 1-428).
T2 sequence: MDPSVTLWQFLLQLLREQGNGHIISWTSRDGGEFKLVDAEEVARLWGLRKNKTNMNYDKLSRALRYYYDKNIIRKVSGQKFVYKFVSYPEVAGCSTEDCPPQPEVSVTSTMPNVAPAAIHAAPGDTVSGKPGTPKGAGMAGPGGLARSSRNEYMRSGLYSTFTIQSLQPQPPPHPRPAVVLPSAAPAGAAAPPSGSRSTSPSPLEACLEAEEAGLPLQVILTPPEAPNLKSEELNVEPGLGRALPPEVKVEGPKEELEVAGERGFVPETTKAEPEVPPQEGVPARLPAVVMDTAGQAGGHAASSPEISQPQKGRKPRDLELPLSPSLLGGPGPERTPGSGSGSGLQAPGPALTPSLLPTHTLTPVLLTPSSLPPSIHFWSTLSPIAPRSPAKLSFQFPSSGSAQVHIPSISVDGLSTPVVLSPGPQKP
The conditions noted are these: protein: recombinant; tags: N-terminal GST; dsDNA, one strand shown. In short, it runs like this: as §1

For another test, the target named is ELF1 (Homo sapiens, UniProt P32519 1-619). The conditions noted are these: protein: recombinant; tags: N-terminal GST; dsDNA, one strand shown. In a few lines:
as §1

Another test has as its target SPI1 (Homo sapiens, UniProt P17947 1-270). The conditions noted are these: protein: recombinant; tags: N-terminal GST; dsDNA, one strand shown. In a few lines:
as §1

The target in a further test is SPIB (Homo sapiens, UniProt Q01892 1-262). The conditions noted are these: protein: recombinant; tags: N-terminal GST; dsDNA, one strand shown. In a few lines: as §1
Chain of SPIB (Q01892 whole entry): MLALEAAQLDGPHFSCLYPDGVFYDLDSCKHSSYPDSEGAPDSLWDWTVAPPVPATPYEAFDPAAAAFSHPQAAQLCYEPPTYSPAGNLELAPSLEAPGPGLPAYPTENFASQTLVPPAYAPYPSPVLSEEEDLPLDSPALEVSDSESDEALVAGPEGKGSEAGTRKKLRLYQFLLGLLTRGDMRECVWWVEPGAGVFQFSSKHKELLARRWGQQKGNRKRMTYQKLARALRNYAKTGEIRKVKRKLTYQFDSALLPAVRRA
In another test the target is T3, ELK3 (Homo sapiens, UniProt P41970 1-407).
T3 sequence: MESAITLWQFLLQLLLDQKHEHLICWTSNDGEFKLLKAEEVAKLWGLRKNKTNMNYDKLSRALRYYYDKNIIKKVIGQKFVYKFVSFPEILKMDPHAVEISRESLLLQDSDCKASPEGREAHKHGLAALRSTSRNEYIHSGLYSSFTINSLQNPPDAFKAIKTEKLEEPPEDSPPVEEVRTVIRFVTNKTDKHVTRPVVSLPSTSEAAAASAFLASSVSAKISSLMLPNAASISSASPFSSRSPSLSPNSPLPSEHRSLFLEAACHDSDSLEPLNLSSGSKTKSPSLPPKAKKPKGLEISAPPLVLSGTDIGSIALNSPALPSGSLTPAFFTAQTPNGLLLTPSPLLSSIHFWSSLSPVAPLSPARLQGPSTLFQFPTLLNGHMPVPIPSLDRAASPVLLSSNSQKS
The note with it: protein: recombinant; tags: N-terminal GST; dsDNA, one strand shown. In a few lines:
as §1

The next test concerns the target T4, FEV (Homo sapiens, UniProt Q99581 1-238).
T4 sequence: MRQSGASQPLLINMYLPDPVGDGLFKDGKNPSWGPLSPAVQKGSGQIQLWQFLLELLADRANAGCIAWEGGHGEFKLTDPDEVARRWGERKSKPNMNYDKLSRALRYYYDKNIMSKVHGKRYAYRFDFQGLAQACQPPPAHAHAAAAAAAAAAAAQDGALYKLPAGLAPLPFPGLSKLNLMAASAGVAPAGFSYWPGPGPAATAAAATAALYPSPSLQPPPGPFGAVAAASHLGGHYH
The conditions noted are these: protein: recombinant; tags: N-terminal GST; dsDNA, one strand shown. In a few lines:
as §1

Another test deals with ETV5 (Homo sapiens, UniProt P41161 1-510). The conditions noted are these: protein: recombinant; tags: N-terminal GST; dsDNA, one strand shown. In short, it runs like this:
as §1

The target of a further test is HSF1 (Homo sapiens, UniProt Q00613 1-529). The note with it: protein: recombinant; tags: N-terminal GST; chain copies: 3; dsDNA, one strand shown. In short, it runs like this: as §1
Chain of HSF1 (Q00613 whole entry): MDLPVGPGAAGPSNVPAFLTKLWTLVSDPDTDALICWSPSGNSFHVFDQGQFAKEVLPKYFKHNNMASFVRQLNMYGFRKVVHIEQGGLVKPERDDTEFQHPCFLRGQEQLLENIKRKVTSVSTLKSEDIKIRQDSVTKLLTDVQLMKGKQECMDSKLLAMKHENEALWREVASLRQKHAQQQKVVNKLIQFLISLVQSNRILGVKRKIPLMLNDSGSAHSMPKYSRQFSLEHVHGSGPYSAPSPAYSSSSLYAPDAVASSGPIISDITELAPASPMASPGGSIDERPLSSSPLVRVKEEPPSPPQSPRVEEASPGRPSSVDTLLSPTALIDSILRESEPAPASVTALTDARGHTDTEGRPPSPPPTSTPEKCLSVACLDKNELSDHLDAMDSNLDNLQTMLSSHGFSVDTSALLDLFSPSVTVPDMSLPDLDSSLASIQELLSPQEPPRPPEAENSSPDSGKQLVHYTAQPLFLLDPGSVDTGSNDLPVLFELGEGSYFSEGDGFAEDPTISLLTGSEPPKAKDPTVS
The next test has as its target T5, SPIC (Homo sapiens, UniProt Q8N5J4 1-248).
T5 sequence: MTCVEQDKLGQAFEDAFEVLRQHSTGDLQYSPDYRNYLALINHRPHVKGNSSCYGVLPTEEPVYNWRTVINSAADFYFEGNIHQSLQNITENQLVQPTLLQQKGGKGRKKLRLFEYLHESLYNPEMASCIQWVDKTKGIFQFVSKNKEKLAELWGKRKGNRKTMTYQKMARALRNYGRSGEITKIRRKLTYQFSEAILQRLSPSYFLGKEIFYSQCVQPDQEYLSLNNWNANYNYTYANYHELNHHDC
The note with it: protein: recombinant; tags: N-terminal GST; dsDNA, one strand shown. In a few lines: as §1

A further test deals with ELF4 (Homo sapiens, UniProt Q99607 1-663). The conditions noted are these: protein: recombinant; tags: N-terminal GST; dsDNA, one strand shown. In short, it runs like this:
as §1

A further test deals with T6, ELK4 (Homo sapiens, UniProt P28324-2 1-405).
T6 sequence: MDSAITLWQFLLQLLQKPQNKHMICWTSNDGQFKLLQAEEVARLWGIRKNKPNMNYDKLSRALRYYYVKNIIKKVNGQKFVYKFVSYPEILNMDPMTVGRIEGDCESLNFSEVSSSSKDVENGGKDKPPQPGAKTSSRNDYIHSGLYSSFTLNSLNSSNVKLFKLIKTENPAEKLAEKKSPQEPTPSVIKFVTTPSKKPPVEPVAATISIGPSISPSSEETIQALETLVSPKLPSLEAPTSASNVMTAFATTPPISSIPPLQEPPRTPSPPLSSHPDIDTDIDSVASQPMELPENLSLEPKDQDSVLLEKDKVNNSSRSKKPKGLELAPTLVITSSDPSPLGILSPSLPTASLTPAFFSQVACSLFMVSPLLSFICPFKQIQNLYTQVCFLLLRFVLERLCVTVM
The conditions noted are these: protein: recombinant; tags: N-terminal GST; dsDNA, one strand shown. In a few lines: as §1

For another test, the target named is T7, ETV2 (Homo sapiens, UniProt O00321 1-342).
T7 sequence: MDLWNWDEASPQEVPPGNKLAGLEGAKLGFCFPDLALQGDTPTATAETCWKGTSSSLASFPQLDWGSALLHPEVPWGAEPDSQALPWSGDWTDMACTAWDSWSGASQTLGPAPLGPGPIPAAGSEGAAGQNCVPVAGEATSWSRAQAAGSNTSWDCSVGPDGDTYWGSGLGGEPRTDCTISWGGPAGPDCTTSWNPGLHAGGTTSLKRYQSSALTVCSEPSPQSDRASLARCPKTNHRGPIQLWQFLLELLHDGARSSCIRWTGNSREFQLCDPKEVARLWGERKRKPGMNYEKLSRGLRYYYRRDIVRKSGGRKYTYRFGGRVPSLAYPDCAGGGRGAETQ
The note with it: protein: recombinant; tags: N-terminal GST; dsDNA, one strand shown. In a few lines: as §1

The next test deals with T8, ELF3 (Homo sapiens, UniProt P78545 1-371).
T8 sequence: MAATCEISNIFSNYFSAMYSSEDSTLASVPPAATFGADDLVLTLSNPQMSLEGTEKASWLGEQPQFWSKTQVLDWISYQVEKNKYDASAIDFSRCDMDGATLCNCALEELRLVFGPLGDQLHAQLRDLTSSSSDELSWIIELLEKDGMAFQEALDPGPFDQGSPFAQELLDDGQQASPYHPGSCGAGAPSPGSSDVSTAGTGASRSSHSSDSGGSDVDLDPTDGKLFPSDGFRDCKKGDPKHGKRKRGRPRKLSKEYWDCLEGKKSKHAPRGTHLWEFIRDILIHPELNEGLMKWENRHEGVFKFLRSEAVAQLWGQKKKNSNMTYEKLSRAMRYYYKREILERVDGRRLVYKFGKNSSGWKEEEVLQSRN
The conditions noted are these: protein: recombinant; tags: N-terminal GST; dsDNA, one strand shown. In short, it runs like this: as §1

The target in another test is CRX (Homo sapiens, UniProt O43186 1-299). The conditions noted are these: protein: recombinant; tags: N-terminal GST; dsDNA, one strand shown. In a few lines: as §1
Chain of CRX (O43186 whole entry): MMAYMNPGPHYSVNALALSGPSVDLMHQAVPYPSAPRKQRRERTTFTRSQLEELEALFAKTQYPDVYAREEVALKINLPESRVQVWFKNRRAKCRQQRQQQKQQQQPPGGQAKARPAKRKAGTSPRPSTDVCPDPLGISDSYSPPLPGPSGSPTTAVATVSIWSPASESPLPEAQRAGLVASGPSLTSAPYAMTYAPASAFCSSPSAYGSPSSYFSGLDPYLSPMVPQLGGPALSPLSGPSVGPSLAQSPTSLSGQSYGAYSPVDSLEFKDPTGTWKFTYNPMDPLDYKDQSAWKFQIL
Another test addresses ETV1 (Homo sapiens, UniProt P50549 1-477). The note with it: protein: recombinant; tags: N-terminal GST; dsDNA, one strand shown. In short, it runs like this:
as §1

Chain of ETV1 (P50549 whole entry): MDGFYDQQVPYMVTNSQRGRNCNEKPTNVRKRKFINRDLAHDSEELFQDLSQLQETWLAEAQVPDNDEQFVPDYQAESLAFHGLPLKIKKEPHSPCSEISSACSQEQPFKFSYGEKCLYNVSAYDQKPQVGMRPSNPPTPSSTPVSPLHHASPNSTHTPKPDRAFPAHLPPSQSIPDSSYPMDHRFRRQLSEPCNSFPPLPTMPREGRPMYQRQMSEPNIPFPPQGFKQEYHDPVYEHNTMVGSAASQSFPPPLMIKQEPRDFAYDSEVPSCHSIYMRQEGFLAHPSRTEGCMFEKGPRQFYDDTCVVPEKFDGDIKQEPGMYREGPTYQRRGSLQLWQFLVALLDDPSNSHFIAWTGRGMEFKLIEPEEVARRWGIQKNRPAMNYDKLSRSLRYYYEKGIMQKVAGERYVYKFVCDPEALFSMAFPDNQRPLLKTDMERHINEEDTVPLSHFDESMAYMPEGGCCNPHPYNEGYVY
Chain of ELF1 (P32519 whole entry): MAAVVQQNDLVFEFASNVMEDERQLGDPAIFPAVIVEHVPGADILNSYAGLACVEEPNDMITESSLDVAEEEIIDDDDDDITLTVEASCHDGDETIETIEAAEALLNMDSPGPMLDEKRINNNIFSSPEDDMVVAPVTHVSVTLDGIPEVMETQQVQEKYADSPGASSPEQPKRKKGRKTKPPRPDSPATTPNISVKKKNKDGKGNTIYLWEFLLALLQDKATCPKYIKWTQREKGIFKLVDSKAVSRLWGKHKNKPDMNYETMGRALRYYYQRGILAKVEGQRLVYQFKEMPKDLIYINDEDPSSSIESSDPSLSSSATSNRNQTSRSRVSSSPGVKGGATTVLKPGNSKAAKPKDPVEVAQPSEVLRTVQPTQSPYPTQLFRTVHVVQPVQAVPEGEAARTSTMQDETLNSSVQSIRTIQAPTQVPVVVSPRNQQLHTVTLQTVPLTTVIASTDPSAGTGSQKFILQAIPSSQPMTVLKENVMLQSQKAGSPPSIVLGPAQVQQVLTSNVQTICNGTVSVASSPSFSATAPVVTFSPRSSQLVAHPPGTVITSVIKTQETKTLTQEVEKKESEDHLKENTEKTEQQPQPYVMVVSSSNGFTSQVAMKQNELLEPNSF
Chain of ELF4 (Q99607 whole entry): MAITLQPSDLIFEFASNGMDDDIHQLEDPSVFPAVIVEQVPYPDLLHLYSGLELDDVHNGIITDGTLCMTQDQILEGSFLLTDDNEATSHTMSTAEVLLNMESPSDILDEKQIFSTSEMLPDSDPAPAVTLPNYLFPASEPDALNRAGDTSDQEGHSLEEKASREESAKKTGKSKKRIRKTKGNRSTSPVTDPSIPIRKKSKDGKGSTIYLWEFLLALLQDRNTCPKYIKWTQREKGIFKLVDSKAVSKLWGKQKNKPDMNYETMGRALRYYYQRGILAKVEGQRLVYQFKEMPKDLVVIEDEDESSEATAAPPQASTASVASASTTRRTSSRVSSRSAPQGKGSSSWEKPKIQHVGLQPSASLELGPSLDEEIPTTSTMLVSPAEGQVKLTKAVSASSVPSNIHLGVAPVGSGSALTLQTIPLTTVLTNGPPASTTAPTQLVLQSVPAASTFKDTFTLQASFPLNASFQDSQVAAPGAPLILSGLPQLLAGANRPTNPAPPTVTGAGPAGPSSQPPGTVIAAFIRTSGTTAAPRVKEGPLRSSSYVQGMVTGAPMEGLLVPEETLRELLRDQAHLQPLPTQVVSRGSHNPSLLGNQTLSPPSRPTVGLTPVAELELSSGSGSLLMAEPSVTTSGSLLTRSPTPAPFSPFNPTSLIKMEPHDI
Chain of ETV5 (P41161 whole entry): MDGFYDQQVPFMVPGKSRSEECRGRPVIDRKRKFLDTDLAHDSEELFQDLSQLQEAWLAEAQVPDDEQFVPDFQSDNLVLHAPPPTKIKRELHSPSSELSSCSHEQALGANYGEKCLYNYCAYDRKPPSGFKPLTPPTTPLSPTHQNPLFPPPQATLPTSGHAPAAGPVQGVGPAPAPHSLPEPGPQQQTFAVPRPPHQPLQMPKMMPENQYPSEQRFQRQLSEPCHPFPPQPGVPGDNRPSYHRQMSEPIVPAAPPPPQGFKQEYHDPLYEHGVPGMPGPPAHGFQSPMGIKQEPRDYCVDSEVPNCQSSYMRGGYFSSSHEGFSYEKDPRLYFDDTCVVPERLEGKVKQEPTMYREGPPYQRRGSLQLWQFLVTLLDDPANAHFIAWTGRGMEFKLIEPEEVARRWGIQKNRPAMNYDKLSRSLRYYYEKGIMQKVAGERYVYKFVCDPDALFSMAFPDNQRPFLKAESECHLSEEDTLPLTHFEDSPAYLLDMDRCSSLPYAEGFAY

For the sequence TTCCAG, the binding signal was 1.03 fold enrichment (6-mer frequency, TF over GST control) in the test with FLI1; 1.02 fold enrichment (6-mer frequency, TF over GST control) with ELK1; 1.02 fold enrichment (6-mer frequency, TF over GST control) in the test with ELF1; 1.05 fold enrichment (6-mer frequency, TF over GST control) with SPI1; 1.1 fold enrichment (6-mer frequency, TF over GST control) in the test with SPIB; 1.07 fold enrichment (6-mer frequency, TF over GST control) with ELK3. Also, the binding signal is 1.05 fold enrichment (6-mer frequency, TF over GST control) with FEV; 1.06 fold enrichment (6-mer frequency, TF over GST control) with ETV5; 3.69 fold enrichment (6-mer frequency, TF over GST control) with HSF1; 1.02 fold enrichment (6-mer frequency, TF over GST control) in the test with SPIC; 1.17 fold enrichment (6-mer frequency, TF over GST control) with ELF4; 1.15 fold enrichment (6-mer frequency, TF over GST control) with ELK4. Moreover, the binding signal is 1.12 fold enrichment (6-mer frequency, TF over GST control) with ETV2; 1.05 fold enrichment (6-mer frequency, TF over GST control) in the test with ELF3; 1.68 fold enrichment (6-mer frequency, TF over GST control) with CRX; 1.05 fold enrichment (6-mer frequency, TF over GST control) with ETV1.
